Where a chain is given by its changes, count along the chain named. The full ranking holds about 24,000 sequences; the median of “enrichment r” is about 0.99, and the highest 2% start at about 3.7. For the sample, the highest values were picked, then their nearest neighbours and some sequences at random.
T1: UNK ZnF1-3 (human, UniProt Q9C0B0 31-174)
T1 sequence: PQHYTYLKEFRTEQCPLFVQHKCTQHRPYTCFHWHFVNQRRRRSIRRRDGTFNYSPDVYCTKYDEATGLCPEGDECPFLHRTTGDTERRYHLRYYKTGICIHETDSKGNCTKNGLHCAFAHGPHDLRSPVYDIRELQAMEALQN

B1: 132634964_132635084_86_5pUTR_ENSMUSG00000030750_ENSMUST00000033006|mouse|control|control (ssRNA)
RNA: GGGAGUUCUACAGUCCGACGAUCCCCGCCUCCAGGGCGGAGAGAUCGCCAGACUGGAGCUCCUACUGGUGGGCUACGCGCAUUCUCCCGCUCACCAGCGGAGUACUUCCGUUUUCCCCGCCCGCUCUGUUGCUAUGGCGCCUUCAACAGAGGAUUGAGCAUCA
B2: chr2:24222969:24222970:+_ENSG00000173960_ENST00000309033|hu_mus|FALSE|FALSE (ssRNA)
RNA: GGGAGUUCUACAGUCCGACGAUCAUUAAUGACACAGCUAUUUAAUGUCAUAUUGGCUAACUAAUAUUUGAAAAAUAGGUAUUUUUUUCUGAAUAGCCUGUUGAGAAAAAUGCACUGACCCUGGCUUAGAGCCAUGUCACUCUCCAACAGAGGAUUGAGCAUCA
B3: chr16:94664741:94664742:+_ENSMUSG00000040785_ENSMUST00000117648|mus_hu|mus_mus_mus_hu_False|48_78 (ssRNA)
RNA: GGGAGUUCUACAGUCCGACGAUCUGGUACUGAUCUUGGUAGCUGAUAUUCAGGAGAAAUGUUGGCCAAGGGUGUAUAUAUGCUGGUGAACUGCGACAAACCUGGUAACACGUUUAUGUAUGCUGGCGGUGUCUGGGUGAUAUCCAACAGAGGAUUGAGCAUCA
B4: 203421096_203421216_3307_3pUTR_ENSG00000204217_ENST00000374580|human|control|control (ssRNA)
RNA: GGGAGUUCUACAGUCCGACGAUCAGAUCCAGAGAAUUAGGCCUCUGUGCUCUUCUGGGCUUUGAUGGCCCAGGAUCUGCUGCUGUGCUUGGAACACCCUGUGCAAGAACAUCUUGUUCUGAACAUGGAUUGCUGUUGUUGUUACAACAGAGGAUUGAGCAUCA
B5: chr11:87793471:87793472:-_ENSMUSG00000020483_ENSMUST00000020775|mus_mus|mus_mus_mus_hu_False|1_108 (ssRNA)
RNA: GGGAGUUCUACAGUCCGACGAUCUGGGGGCUGGGGAAAAAGAAUAAGCUGGAUCCCCCACCCCCCCACAUUGUCAACCCUACACGAGAGUUUUGAAGGCGACUCAUGAAAAUCAGCAGCUCAAACGGCAAUGACCACCCACCCCAACAGAGGAUUGAGCAUCA
B6: chr11:87793471:87793472:-_ENSMUSG00000020483_ENSMUST00000020775|mus_mus|mus_mus_mus_hu_False|58_98 (ssRNA)
RNA: GGGAGUUCUACAGUCCGACGAUCUGGACUUGAAAAUAAAAAAAAUAGCUGGAUCCCCCACCCCCCCACAUUGUCAACCCUAUGCGAGAGUUUUGAAGGCGACUCAUGAAAAUCAGCAGCUCAAACGGCAAUGACCACCCCACCCAACAGAGGAUUGAGCAUCA
B7: chr4:57314706:57314707:+_ENSG00000128050_ENST00000264221|hu_mus|hu_hu_hu_mus_True|18_58 (ssRNA)
RNA: GGGAGUUCUACAGUCCGACGAUCCAGAAUUUCAAAAAUAGCUUGUGUGGCAUGACUCAUGAUGUCCACUUCAGUCUGGCCUAUAAGAAGGCCAGCAAAACAGAAUUUUGCAGCAAUCAGCUGUUCCUCAGACCACUGUGGAUCCAACAGAGGAUUGAGCAUCA
B8: chrX:16864032:16864033:-_ENSG00000102054_ENST00000404022|hu_hu|FALSE|FALSE (ssRNA)
RNA: GGGAGUUCUACAGUCCGACGAUCCAUGAUGUUAUCCUCAGACACUGAGCAAAUGACCCAAGGCUCAUUGGGGUUCCAGCUAAAAUCUGAAAUCUUAGCAGUGUGUCCUCCAUGAAUAAACAGGAGUUCUGGAGGCCCAUCUUCCAACAGAGGAUUGAGCAUCA
B9: chr11:87793471:87793472:-_ENSMUSG00000020483_ENSMUST00000020775|mus_mus|mus_mus_mus_hu_False|88_98 (ssRNA)
RNA: B6 RNA with G50A, C54U, C55U, U82C, G83A
B10: chr11:87793471:87793472:-_ENSMUSG00000020483_ENSMUST00000020775|mus_mus|mus_mus_mus_hu_False|1_98 (ssRNA)
RNA: B6 RNA with U82C, G83A, C140A, A141C
B11: chr11:87793471:87793472:-_ENSMUSG00000020483_ENSMUST00000020775|mus_mus|mus_mus_mus_hu_False|38_98 (ssRNA)
RNA: B6 RNA with U82C, G83A, G97U, C99A, G100U, A101U, U103A, C104U, U106A
B12: chr11:87793471:87793472:-_ENSMUSG00000020483_ENSMUST00000020775|mus_mus|mus_mus_mus_hu_False|98_98 (ssRNA)
RNA: B6 RNA with U82C, G83A
B13: chr4:57314706:57314707:+_ENSG00000128050_ENST00000264221|hu_mus|hu_hu_hu_mus_True|1_18 (ssRNA)
RNA: B7 RNA with G78C, G86C, A141G
B14: chr11:87793471:87793472:-_ENSMUSG00000020483_ENSMUST00000020775|mus_mus|mus_mus_mus_hu_False|68_98 (ssRNA)
RNA: B6 RNA with U70G, U82C, G83A
B15: chr11:87793471:87793472:-_ENSMUSG00000020483_ENSMUST00000020775|mus_mus|mus_mus_mus_hu_False|38_88 (ssRNA)
RNA: GGGAGUUCUACAGUCCGACGAUCUGGACUUGAAAAUAAAAGAAUAAGCUAGAUUUCCCACCCCCCCACAUUGUCAACCCUACACGAGAGUUUUGAAUGAUUCAUAAGAAAAUCAGCAGCUCAAACGGCAAUGACCACCCCACCCAACAGAGGAUUGAGCAUCA
B16: chr14:103803487:103803488:+_ENSG00000100664_ENST00000558506|hu_hu|FALSE|FALSE (ssRNA)
RNA: GGGAGUUCUACAGUCCGACGAUCGAGUUUAUGAUGUGUGUCAAGCAUGCCUCGAUAGCCACAGGCUUUACAAGAAUUACCUAUUGUUUGCUUCUUUGGAUUGACAUGCAAAUCUGUUUCAGGAUUCUCACAUUCAGGACAGAGCAACAGAGGAUUGAGCAUCA
B17: chr11:68315578:68315579:+_ENSG00000110075_ENST00000393800|perfect_dup|motif|central (ssRNA)
RNA: GGGAGUUCUACAGUCCGACGAUCUGGAGGUUCGAUACACGUCAGGAGCCUGAGCAACAAAUCCAUGAUAGCAGAAGUUCCGGUGUGCUUUAUAAUAAGGUCUACAAAAUCAUGCUUCUUCUUUAAGAAAUCCACAAUCUGUUCCAACAGAGGAUUGAGCAUCA
B18: chr2:216981417:216981418:+_ENSG00000079246_ENST00000392132|hu_hu|hu_hu_hu_mus_True|28_68 (ssRNA)
RNA: GGGAGUUCUACAGUCCGACGAUCCUGAUACUGGUCCUUGCCAGCAAGGGCAUUAUCAGUGCCAUCUGUACCAAACAGGACUAACGCAAUCUCAUCUUUGCUCUCCGCAAACACCUGUCGUUGGACAAACAUAGUCAUCACUUUCAACAGAGGAUUGAGCAUCA
B19: chr1:112309342:112309343:+_ENSG00000064703_ENST00000369702|hu_hu|FALSE|FALSE (ssRNA)
RNA: GGGAGUUCUACAGUCCGACGAUCUCUCCAGUACUCCUCAUAAUCCUGAUAGGUAUCAGAAAAACUCAGACGUAUUUCCCUAUGACAGUCAUACCAAUCAUCUUCCUGGGCUUCAGUCUGCAAUCUGAAGGAAGACCGCCUGGGCAACAGAGGAUUGAGCAUCA
B20: chr2:158287933:158287934:+_ENSMUSG00000027652_ENSMUST00000141497|mus_hu|FALSE|FALSE (ssRNA)
RNA: GGGAGUUCUACAGUCCGACGAUCAAGAGGUUGUUCCAGCAUUGCCAGGAUGACACUGUUAUCCAAGACAAAGUACCGGAAACUAUGCUUGUUUAUGGUUGGCAGCCUGGAGUAUUUAAUCAAAGUGGUCUCAUUCACAAGACUCAACAGAGGAUUGAGCAUCA
B21: chr3:179287964:179287965:+_ENSG00000136518_ENST00000429709|hu_hu|hu_hu_hu_mus_True|28_28 (ssRNA)
RNA: GGGAGUUCUACAGUCCGACGAUCCUUGAGUGGUGAGAUGGCCUCCAUGUUCUCCCUGGGCACGCGGAGGGCAUUGGUGUCUAUGUAGUAGGUGGGCCCGCCCUGCUUGCCUUUAUCACCAUCAAUCUCCAUCAUUGUACUUCCCAACAGAGGAUUGAGCAUCA
B22: chr4:131761308:131761309:-_ENSMUSG00000040025_ENSMUST00000102570|mus_mus|FALSE|FALSE (ssRNA)
RNA: GGGAGUUCUACAGUCCGACGAUCGCUGACUGUCCAUCAAUCAUGGCUCCACCUAAGGAGCUGGGUGCAUAAGCGUAAUUGCUACUAUAUCCAGAGCUUUGAGUAGACUGUCCCUGAGAACUGUUAUUUCCCCAUGCUGAGAAGCAACAGAGGAUUGAGCAUCA

Biological target: T1, UNK ZnF1-3
Assay: nsRBNS (natural sequence RNA bind-n-seq); RBNS binding buffer (assumed for nsRBNS): 25 mM Tris pH 7.5, 150 mM KCl, 3 mM MgCl2, 0.01% Triton X-100, 500 ug/ml BSA, 20 U/ml SUPERase-In, 4 C; UNK is unkempt and MSI1 is Musashi-1; names of the RNAs are library labels; protein concentration not given here; high values mean tight binding

| Binder | binding signal |
| --- | --- |
| B1 | 0.567 enrichment R |
| B2 | 0.836 enrichment R |
| B3 | 1.01 enrichment R |
| B4 | 0.924 enrichment R |
| B5 | 1.72 enrichment R |
| B6 | 3.93 enrichment R |
| B7 | 0.97 enrichment R |
| B8 | 1.18 enrichment R |
| B9 | 3.58 enrichment R |
| B10 | 3.94 enrichment R |
| B11 | 4.29 enrichment R |
| B12 | 4.07 enrichment R |
| B13 | 0.937 enrichment R |
| B14 | 3.54 enrichment R |
| B15 | 1.97 enrichment R |
| B16 | 1.32 enrichment R |
| B17 | 1.87 enrichment R |
| B18 | 0.739 enrichment R |
| B19 | 0.941 enrichment R |
| B20 | 0.695 enrichment R |
| B21 | 0.667 enrichment R |
| B22 | 1.1 enrichment R |

From article PMC12136788
